The panel holds about 83,000 compounds, 20% with a hit somewhere; the sample as a whole holds those more often.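 Activity criterion: percent growth below 10, measured after cells in 96-well plates were exposed to a single compound concentration for 48 hours.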 Values without a mark were called inactive. The source made the active and inactive calls.
What was measured:
Experiment in all cases: NCI-60 one-dose screen, 48 h (100 = growth as untreated, 0 = no growth, -100 = all killed)
Conditions in all cases: 10 µM unless noted
DU-145 prostate = tested on: DU-145 prostate
K-562 leukemia = tested on: K-562 leukemia
MALME-3M melanoma = tested on: MALME-3M melanoma
MDA-MB-231 breast = tested on: MDA-MB-231 breast
RXF 393 renal = tested on: RXF 393 renal
SF-268 CNS = tested on: SF-268 CNS
SF-295 CNS = tested on: SF-295 CNS
SF-539 CNS = tested on: SF-539 CNS
UACC-257 melanoma = tested on: UACC-257 melanoma
M14 melanoma = tested on: M14 melanoma
HCT-15 colon = tested on: HCT-15 colon
HT29 colon = tested on: HT29 colon
SNB-75 CNS = tested on: SNB-75 CNS
SNB-19 CNS = tested on: SNB-19 CNS
U251 CNS = tested on: U251 CNS
PC-3 prostate = tested on: PC-3 prostate
SK-MEL-5 melanoma = tested on: SK-MEL-5 melanoma
UACC-62 melanoma = tested on: UACC-62 melanoma
LOX IMVI melanoma = tested on: LOX IMVI melanoma
SK-MEL-28 melanoma = tested on: SK-MEL-28 melanoma

Row | SMILES | growth (DU-145 prostate) [%] | growth (K-562 leukemia) | growth (MALME-3M melanoma) | growth (MDA-MB-231 breast) | growth (RXF 393 renal) | growth (SF-268 CNS) [%] | growth (SF-295 CNS) | growth (SF-539 CNS) | growth (UACC-257 melanoma) [%] | growth (M14 melanoma) | growth (HCT-15 colon) | growth (HT29 colon) | growth (SNB-75 CNS) [%] | growth (SNB-19 CNS) [%] | growth (U251 CNS) [%] | growth (PC-3 prostate) | growth (SK-MEL-5 melanoma) [%] | growth (UACC-62 melanoma) | growth (LOX IMVI melanoma) | growth (SK-MEL-28 melanoma)
1 | Fc1cc(Nc2ccc3c(OCCCN4CCOCC4)cccc3n2)ccc1Cl | 48.1 | -34.8% (active) | 21.4% | -18.9% (active) | 1.26% (active) | 48.5 | -46.2% (active) | 15.7% | 75.9 | -31.1% (active) | -13.4% (active) | -49.3% (active) | 37.3 | 17.8 | 14.4 | 30.6% | 63.6 | -31.7% (active) | -78.7% (active) | -35.8% (active)
2 | O=C1Nc2c(C(=O)O)cccc2/C1=N/c1n[nH]c(=S)s1 | 98.5 | 41.3% | 105% | 86.2% | 112% | 83.3 | 94.7% | 91.9% | 99.6 | 90.9% | 88.8% | 105% | 98.8 | 95.1 | 84.9 | 84.2% | – | 49.6% | 61.2% | 107%
3 | Cc1ccc(C=C2C(=O)NC(=O)NC2=O)cc1 | 108 | 86.1% | 101% | 118% | 113% | 100 | 104% | 111% | 94 | 101% | 104% | 103% | 92.5 | 106 | 99 | 95.9% | – | 102% | 98.6% | –
4 | CCN1C(=O)N(CC)C2C1NC(=S)N2/N=C/c1ccc(C(F)(F)F)cc1 (stereo not drawn) | 90.5 | 37% | 44.1% | 66.2% | 52.6% | 77.7 | 66.3% | 79.8% | 78.9 | 53.4% | 39.4% | 43.6% | 48.5 | 73.6 | 70.5 | 59.7% | – | 47.4% | 73.2% | 76.3%
5 | C#CC#CC#CC#CC#CC#CC#CC#CC[C@@H]1OC[C@@H](COC(=O)O[C@@H](C(=O)O[C@H]2C[C@@]3(O)[C@@H](OC(=O)c4ccccc4)[C@@H]4[C@]5(OC(C)=O)CO[C@@H]5C[C@H](O)[C@@]4(C)C(=O)[C@H](OC(C)=O)C(=C2C)C3(C)C)[C@@H](NC(=O)c2ccccc2)c2ccccc2)O1 | 102 | 7.18% (active) | 37.4% | 5.64% (active) | -12.3% (active) | 94.5 | 0.0837% (active) | -8.27% (active) | 95.5 | -6.06% (active) | 11% | 101% | 90.1 | 14.9 | 96.3 | 11.1% | 22.1 | 25.2% | 22.2% | 55.4%
6 | N#Cc1nc(-c2ccccc2)oc1S(=O)(=O)N1CCN(c2ccc(F)cc2)CC1 | 98.8 | 3.68% (active) | 51.8% | 83.8% | 89.8% | 88.8 | 105% | 101% | 86.8 | 53.5% | 25.5% | 46% | 96.9 | 87.6 | 82.1 | 67.5% | – | 75.6% | 15.2% | –
7 | O=c1ccc(=O)n(-c2nc(-c3ccc([N+](=O)[O-])cc3)cs2)[nH]1 | 97.7 | 95.2% | 114% | 105% | 88.4% | 95 | 98.1% | 97.3% | 102 | 101% | 96% | 55.6% | 92 | 96.1 | 95.6 | 98.6% | – | 90.7% | 98.5% | 105%
8 | C=C1C(=O)O[C@H]2[C@H]1CC/C(COC(=O)CSCSCC(=O)OC/C1=C/CC[C@@]3(C)O[C@H]3[C@H]3OC(=O)C(=C)[C@@H]3CC1)=C\CC[C@@]1(C)O[C@@H]21 | 28.3 | 3.55% (active) | -4.65% (active) | -27.9% (active) | -86.7% (active) | 20.7 | 70.3% | 3.58% (active) | 34.1 | 4.26% (active) | 0.182% (active) | -3.63% (active) | 60.4 | 54 | 10.8 | 0.538% (active) | 66.1 | 24.2% | -48.5% (active) | -4.58% (active)
